Screens from PubChem BioAssay.
In the library only some 0.26% were active in any assay of this set; here they are far more common.
Bim-Bcl-B: inhibitors of Bim-Bcl-B binding, primary screen, biochemical, multiplexed, human Bcl-2 family. Bcl-2-like protein 10 (Homo sapiens), Q9HD36. inhibition, % at 10 µM. bead-based flow cytometry, Bim peptide-Bcl-B binding. hit rate 0.073% among 190,000. AID 951, 2007
Bim-Bcl-XL: inhibitors of Bim-Bcl-XL binding, primary screen, biochemical, multiplexed, bead flow cytometry, human Bcl-XL. Bcl-2-like protein 1 (Homo sapiens), Q07817. Bim peptide-Bcl-XL binding, fluorescence. inhibition, % at 10 µM. hit rate 0.04% among 190,000. AID 1007, 2008
Bim-Bfl-1: inhibitors of Bim binding to Bfl-1, primary screen, biochemical, multiplexed, bead-based flow cytometry; Bcl-2-related protein A1 (Homo sapiens), Q16548; Bim-Bfl-1 binding inhibition; inhibition, % at 10 µM; hit rate 0.12% among 190,000; AID 1008, 2008
Target sequence (Q16548 whole entry, looked up): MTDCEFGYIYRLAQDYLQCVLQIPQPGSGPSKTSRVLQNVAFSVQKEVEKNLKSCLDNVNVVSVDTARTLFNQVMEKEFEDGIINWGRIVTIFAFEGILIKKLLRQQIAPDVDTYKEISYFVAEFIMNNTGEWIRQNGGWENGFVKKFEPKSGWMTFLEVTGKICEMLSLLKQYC
PKD1 kinase inh: inhibitors of human PKD1 kinase, biochemical, fluorescence polarization; Serine/threonine-protein kinase D1 (Homo sapiens), Q15139; PKD1 kinase fluorescence polarization assay; inhibition, % (test concentration not listed); hit rate 0.056% among 200,000; AID 797, 2007; in the data active means inhibition above about 50%
Bim-Bcl-2: inhibitors of Bim-Bcl-2 binding, primary screen, biochemical, multiplexed, human Bcl-2 family | inhibition, % at 10 µM | Apoptosis regulator Bcl-2 (Homo sapiens), P10415 | hit rate 0.06% among 190,000 | Bead-based flow cytometry, Bim peptide-Bcl-2 binding; in the data active means inhibition above about 40%
Target sequence (P10415 whole entry, looked up): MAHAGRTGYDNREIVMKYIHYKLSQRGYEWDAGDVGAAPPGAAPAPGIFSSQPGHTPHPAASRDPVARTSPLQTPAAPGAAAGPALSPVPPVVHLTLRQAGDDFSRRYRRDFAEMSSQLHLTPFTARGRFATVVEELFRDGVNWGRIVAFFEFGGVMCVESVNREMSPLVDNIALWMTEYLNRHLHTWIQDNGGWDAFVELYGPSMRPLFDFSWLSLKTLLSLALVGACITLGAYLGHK
Bim-Bcl-W: inhibitors of Bim binding to Bcl-W, primary screen, biochemical, multiplexed, bead-based flow cytometry | Bcl-2-like protein 2 (Homo sapiens), Q92843 | Bim peptide-Bcl-W binding | hit rate 0.02% among 190,000 | inhibition, % at 10 µM;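 further: higher means less fluorescent Bim peptide bound to Bcl-W beads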
Bim-Bcl-XL DR: Bim-Bcl-XL interaction inhibitors, hit retest, confirmation, biochemical, dose response, multiplexed, HTS hits. shares compounds with Bim-Bfl-1. bead-based flow cytometry, Bim-Bcl-XL binding. inhibition of binding at 100 µM. 40 tested, under 10 active; call rule not given here
Numbers stand for hits. Unless noted, no stated cut-off is given here; in the data, active means inhibition above about 40%.

What do the screens show for `C=CCNCCOCCOc1ccccc1-c1ccccc1`?
Bim-Bcl-B: inactive; Bim-Bcl-XL: inactive; Bim-Bfl-1: inactive; PKD1 kinase inh: inactive; Bim-Bcl-2: inactive; Bim-Bcl-W: inactive

Results for CCOC(=O)c1c(C)oc(/N=C/c2ccccc2O)c1C#N ?
Bim-Bcl-B: inactive; Bim-Bcl-XL: inactive; Bim-Bfl-1: inactive; PKD1 kinase inh: inactive; Bim-Bcl-2: inactive; Bim-Bcl-W: inactive

What do the screens show for `CN1/C(=C\C=C(/C#N)C(=O)Nc2ccc(Cl)cc2)C(C)(C)c2ccccc21`?
Bim-Bcl-B: inactive; Bim-Bcl-XL: inactive; Bim-Bfl-1: inactive; PKD1 kinase inh: inactive; Bim-Bcl-2: inactive; Bim-Bcl-W: inactive

What do the screens show for `CCN(CC)c1ccc(NC(=O)c2ccccc2Br)cc1S(=O)(=O)Nc1ccccc1OC`?
Bim-Bcl-B: inactive; Bim-Bcl-XL: inactive; Bim-Bfl-1: inactive; PKD1 kinase inh: inactive; Bim-Bcl-2: inactive; Bim-Bcl-W: inactive; Bim-Bcl-XL DR: inactive

Results for C=CCOc1ccc(C2C(C(=O)c3cccs3)=C(O)C(=O)N2c2nnc(C)s2)cc1 (centres undefined) ?
PKD1 kinase inh: inactive

Results for COc1ccc2nc(SCC(=O)N(C)C3CCCCC3)c(C#N)cc2c1 ?
Bim-Bcl-B: inactive; Bim-Bcl-XL: inactive; Bim-Bfl-1: inactive; PKD1 kinase inh: inactive; Bim-Bcl-2: inactive; Bim-Bcl-W: inactive

How did CCN(CC)CCCN1CC(O)=C(c2nc3ccccc3s2)C1=N do in these assays?
Bim-Bcl-B: inactive; Bim-Bcl-XL: inactive; Bim-Bfl-1: inactive; PKD1 kinase inh: inactive; Bim-Bcl-2: inactive; Bim-Bcl-W: inactive

How did COc1ccccc1NC1=C(NC(C)=O)C(=O)c2ccccc2C1=O do in these assays?
Bim-Bcl-B: inactive; Bim-Bcl-XL: inactive; Bim-Bfl-1: 42.0; PKD1 kinase inh: inactive; Bim-Bcl-2: inactive; Bim-Bcl-W: inactive; Bim-Bcl-XL DR: inactive

What do the screens show for `S=c1[nH]cc(-c2ccccc2)n1-c1ccccc1`?
Bim-Bcl-B: inactive; Bim-Bcl-XL: inactive; Bim-Bfl-1: inactive; PKD1 kinase inh: inactive; Bim-Bcl-2: inactive; Bim-Bcl-W: inactive; Bim-Bcl-XL DR: inactive

Results for O=C1/C(=C\c2ccco2)NC(=S)N1c1ccccc1 ?
Bim-Bcl-B: inactive; Bim-Bcl-XL: inactive; Bim-Bfl-1: inactive; PKD1 kinase inh: inactive; Bim-Bcl-2: inactive; Bim-Bcl-W: inactive; Bim-Bcl-XL DR: inactive

What do the screens show for `CCN(CC)c1ccc(NC(=O)c2ccccc2F)cc1S(=O)(=O)Nc1ccccc1OC`?
Bim-Bcl-B: inactive; Bim-Bcl-XL: inactive; Bim-Bfl-1: inactive; PKD1 kinase inh: inactive; Bim-Bcl-2: inactive; Bim-Bcl-W: inactive; Bim-Bcl-XL DR: inactive

Results for O=C(/C=C/c1ccc(-c2ccccc2[N+](=O)[O-])o1)c1ccccc1 ?
Bim-Bcl-B: inactive; Bim-Bcl-XL: inactive; Bim-Bfl-1: inactive; PKD1 kinase inh: inactive; Bim-Bcl-2: inactive; Bim-Bcl-W: inactive; Bim-Bcl-XL DR: inactive

What do the screens show for `c1ccc(Nc2ccccn2)cc1`?
Bim-Bcl-B: inactive; Bim-Bcl-XL: inactive; Bim-Bfl-1: inactive; PKD1 kinase inh: inactive; Bim-Bcl-2: inactive; Bim-Bcl-W: inactive

How did Cc1ccc(-c2cc(-c3ccc(C)o3)nc(N)c2C#N)cc1 do in these assays?
Bim-Bcl-XL: inactive; PKD1 kinase inh: inactive; Bim-Bcl-2: 85.0; Bim-Bcl-W: inactive; Bim-Bcl-XL DR: inactive

What do the screens show for `CCN(c1ccccc1)S(=O)(=O)c1ccc(Cl)c(NC(=O)CSc2nnc(C)s2)c1`?
Bim-Bcl-B: inactive; Bim-Bcl-XL: inactive; Bim-Bfl-1: inactive; PKD1 kinase inh: inactive; Bim-Bcl-2: inactive; Bim-Bcl-W: inactive

How did CCN(CC)C(=O)COC(=O)c1cc(-c2ccco2)nc2ccccc12 do in these assays?
Bim-Bcl-B: inactive; Bim-Bcl-XL: inactive; Bim-Bfl-1: 45.0; PKD1 kinase inh: inactive; Bim-Bcl-2: inactive; Bim-Bcl-W: inactive; Bim-Bcl-XL DR: inactive

What do the screens show for `O=C(OCc1cnc(Cl)s1)c1ccccc1Cl`?
Bim-Bcl-B: inactive; Bim-Bcl-XL: inactive; Bim-Bfl-1: inactive; PKD1 kinase inh: inactive; Bim-Bcl-2: inactive; Bim-Bcl-W: inactive

What do the screens show for `CCN(CC)c1ccc(NC(=O)COc2ccccc2C)cc1S(=O)(=O)Nc1ccccc1OC`?
Bim-Bcl-B: inactive; Bim-Bcl-XL: inactive; Bim-Bfl-1: inactive; PKD1 kinase inh: inactive; Bim-Bcl-2: inactive; Bim-Bcl-W: inactive; Bim-Bcl-XL DR: inactive

Results for COc1c(F)c(F)c(C(=O)Nc2ccccc2N2CCN(C(C)=O)CC2)c(F)c1F ?
Bim-Bcl-B: inactive; Bim-Bcl-XL: inactive; Bim-Bfl-1: inactive; PKD1 kinase inh: inactive; Bim-Bcl-2: inactive; Bim-Bcl-W: inactive

What do the screens show for `Cc1ccc(C(=O)NNC(=O)c2cccc(S(=O)(=O)N3CCN(c4ccccc4)CC3)c2)cc1`?
Bim-Bcl-B: inactive; Bim-Bcl-XL: inactive; Bim-Bfl-1: inactive; PKD1 kinase inh: inactive; Bim-Bcl-2: inactive; Bim-Bcl-W: inactive
